HP1b binding inh: HP1-beta chromodomain-methylated histone interaction inhibition. P83916. Potency, µM (highest dose often 114 µM), inactives show top-dose activity change, negative = inhibition, actives largely listed as inhibitors. AlphaScreen HP1-beta / biotin-H3K9me3 peptide binding. 390,000 tested, 0.56% active; also: nearly all actives have a fitted effect of over 70% in size
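HP1-beta protein (50 nM final) preincubated 30 min at room temperature with biotinylated H3(1-18)K9me3 peptide (50 nM) in PBS pH 7.4, 0.01% Tween-20, then compound added for 30 min. AlphaScreen streptavidin donor/nickel chelate acceptor beads (10 ug/mL final), 30 min dark, luminescence read.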
JMJD2A Tudor: JMJD2A Tudor domain (human) inhibition; AID 504339; 390,000 tested, 4.4% active; AlphaScreen JMJD2A-Tudor / H3K4me3 peptide binding; Potency, µM (doses to about 114 µM), for inactives: at the top dose activity change, negative = inhibition, most hits filed as inhibitors; O75164; also: % is scaled to controls: 0 for no effect and ±100 for the full control effect; nearly all actives have a fitted effect of over 50% in size
Target sequence (O75164 whole entry, looked up, the tested form may be a part): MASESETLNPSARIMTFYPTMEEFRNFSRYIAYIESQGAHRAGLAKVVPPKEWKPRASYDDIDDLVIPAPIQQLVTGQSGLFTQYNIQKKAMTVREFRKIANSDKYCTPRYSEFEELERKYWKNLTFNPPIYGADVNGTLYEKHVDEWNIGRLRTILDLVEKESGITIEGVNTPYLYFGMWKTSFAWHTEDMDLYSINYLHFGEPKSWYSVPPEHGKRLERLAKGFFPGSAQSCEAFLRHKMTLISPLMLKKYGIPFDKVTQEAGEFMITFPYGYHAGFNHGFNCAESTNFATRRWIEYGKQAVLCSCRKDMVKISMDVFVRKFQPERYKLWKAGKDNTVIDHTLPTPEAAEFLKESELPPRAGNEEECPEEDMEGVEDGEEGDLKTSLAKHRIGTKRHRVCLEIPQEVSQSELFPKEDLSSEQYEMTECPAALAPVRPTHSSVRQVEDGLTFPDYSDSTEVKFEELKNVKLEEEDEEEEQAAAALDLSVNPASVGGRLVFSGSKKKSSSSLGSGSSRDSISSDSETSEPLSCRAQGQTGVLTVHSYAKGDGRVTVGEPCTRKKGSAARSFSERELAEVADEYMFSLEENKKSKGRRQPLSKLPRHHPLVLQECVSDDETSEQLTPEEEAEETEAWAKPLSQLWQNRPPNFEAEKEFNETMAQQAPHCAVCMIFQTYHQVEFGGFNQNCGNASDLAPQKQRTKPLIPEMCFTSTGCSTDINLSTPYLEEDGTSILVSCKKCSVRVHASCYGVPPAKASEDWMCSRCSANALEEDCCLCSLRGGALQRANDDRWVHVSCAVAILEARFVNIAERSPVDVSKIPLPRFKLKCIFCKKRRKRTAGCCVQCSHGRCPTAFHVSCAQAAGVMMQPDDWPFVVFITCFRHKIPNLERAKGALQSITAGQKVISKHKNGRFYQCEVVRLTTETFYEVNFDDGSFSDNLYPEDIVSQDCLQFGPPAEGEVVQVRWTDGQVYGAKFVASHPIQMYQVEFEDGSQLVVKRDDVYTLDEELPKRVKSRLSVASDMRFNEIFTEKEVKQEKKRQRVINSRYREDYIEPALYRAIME
Sfp PPTase inh: blocks B. subtilis Sfp PPTase activity. Q9F4F7. Biochemical Sfp PPTase activity, qHTS. Potency, µM, without a hit: largest response in the series, negative = inhibition, actives largely listed as inhibitors. 310,000 tested, 3.5% active;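 also: the enzyme is Sfp with the accession as filed and its product quenches rhodamine fluorescence; 0% = enzyme reaction without inhibitor and -100% = no enzyme wells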
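With Hepes-Na pH 7.6 buffer containing 10 mM MgCl2, Sfp (15 nM) modified BHQ-2-YbbR (12.5 uM) using rhodamine-CoA (5 uM). Two reads 30 minutes apart at 525/598 nm yielded each well's rate.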
BAZ2B block: BAZ2B (human) inhibition. Q9UIF8. AlphaScreen BAZ2B-H3K14Ac peptide displacement. Potency, µM (titrated, usually from 114 µM), for the others: at the highest dose activity change, negative = inhibition, most hits filed as inhibitors. 360,000 tested, 4.4% active; also: % is scaled to controls: 0 for no effect and ±100 for the full control effect; nearly all actives have a fitted effect of over 60% in size
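Inhibition is scored as reduced AlphaScreen emission. The BAZ2B/b-H3(5-23)K14Ac complex (50 nM each) in PBS pH 7.4, 0.01% Tween-20 meets compound (up to 110 uM) for 30 min at RT before bead addition.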
G9a inh: blocks human histone lysine methyltransferase G9a | G9a H3K9 monomethylation, AlphaScreen, 2 h | Potency, µM (doses to about 102 µM), without a hit: at the top dose activity, negative = inhibition, actives largely listed as inhibitors | 350,000 tested, 8.8% active; also: % is scaled to controls: 0 for no effect and ±100 for the full control effect; nearly all actives have a fitted effect of over 75% in size
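Using a bead-based AlphaScreen, monomethylated H3K9 product from 2 h room-temperature reactions (G9a 20 nM, peptide 500 nM, SAM 20 uM) was detected with 0.5 ug/mL rabbit anti-H3K9me1 antibody.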
L3MBTL1 block: blocks human L3MBTL1 | Potency, µM (doses to about 57.1 µM), inactives show at the highest dose activity, negative = inhibition, actives largely listed as inhibitors | AlphaScreen L3MBTL1–H3K9me1 peptide binding | 230,000 tested, 0.66% active | Q9Y468; also: % is scaled to controls: 0 for no effect and ±100 for the full control effect; nearly all actives have a fitted effect of over 60% in size
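Displacement of a biotinylated histone H3(1-15) peptide monomethylated at Lys9 (75 nM) from L3MBTL1 (50 nM) was measured by AlphaScreen after a 30 min room-temperature compound incubation; cefsulodin titration served as intraplate control.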
Active calls of the source: *; ? = inconclusive; . = no result shown; [ ] = dose if it differs, or a comment. Hits are enriched below; roughly 12% of the tested compounds scored in any of these assays. Calls follow the shape of the dose curve; as a rule, active = well fitted curve in the direction sought with a large enough effect; inconclusive = small, poorly fitted or top-dose-only effect, or another doubt; inactive = no such curve, though single readings can be large; an effect the other way counts as inactive or inconclusive. Potency is read from the fitted curve at half-maximal effect.

SMILES	HP1b binding inh	JMJD2A Tudor	Sfp PPTase inh	BAZ2B block	G9a inh	L3MBTL1 block
O=C(Cn1c(-c2cccs2)cc2cc(F)ccc21)NCCc1ccc(Cl)cc1	26.4%	-6.6%	.	-10.6%	-6.2%[59 µM]	.
CCCCNC(=O)c1nn(-c2ccc(C)cc2)c(=O)n(C)c1=O	13.2%[57 µM]	-17.9%	.	-3.0%	-4.4%[59 µM]	.
CN1CCN(Cc2ccc(Sc3ccc(Cl)cc3)c([N+](=O)[O-])c2)CC1	-28.8%	?	?	31.6µM*	-44.4%	1.6%
CCOc1ccc2nc(SCC(=O)Nc3ccc4c(c3)OCCO4)[nH]c2c1	16.0%	-28.1%	8.7%	?	5.0%[12.7 µM]	.
COc1ccccc1CNC(=O)C(=O)NCC(c1cccs1)S(=O)(=O)c1ccccc1 (stereo not drawn)	-14.9%	-30.5%	.	-38.8%	-8.4%[59 µM]	.
COc1ccc2nc(NN=C(C)c3ccccn3)cc(C)c2c1	?	44.7µM*	.	.	.	.
Cc1cccc(OC(C)C(=O)Nc2ccccc2C(=O)N2CCCCC2)c1 (stereo not drawn)	16.0%[57 µM]	-12.5%	-20.0%	-7.3%	35.5µM*	.
COc1cc(/C=C2\C(=O)N(c3ccc(S(N)(=O)=O)cc3)N=C2C)ccc1OC(=O)c1ccco1	2.9%	?	?	?	?	.
c1coc(-c2nnc(-c3ccc4c(c3)OCO4)o2)c1	.	.	4.6%	-33.8%	12.7%[59 µM]	-5.5%
CCOC(=O)c1c(S(=O)(=O)N2CCC(C(=O)Nc3ccc(C)cc3C)CC2)c(C)n(C)c1C	24.6%	-11.3%	.	-6.8%	8.3%[59 µM]	.
CC[C@H](C)[C@H](NC(=O)[C@H](CCC(=O)O)NC(=O)[C@H](CO)NC(=O)[C@@H](NC(=O)[C@H](C)N)C(C)C)C(=O)N[C@@H](CCC(N)=O)C(=O)N[C@@H](CC(C)C)C(=O)N[C@@H](CCSC)C(=O)N[C@@H](Cc1cnc[nH]1)C(=O)N[C@@H](CC(N)=O)C(=O)N[C@@H](CC(C)C)C(=O)NCC(=O)N[C@@H](CCCCN)C(=O)N[C@@H](Cc1cnc[nH]1)C(=O)N[C@@H](CC(C)C)C(=O)N[C@@H](C)C(=O)N[C@@H](CO)C(=O)N[C@H](C(=O)N[C@@H](CCC(=O)O)C(=O)N[C@@H](CCCNC(=N)N)C(=O)N[C@@H](CCSC)C(=O)N[C@@H](CCC(N)=O)C(=O)N[C@@H](Cc1c[nH]c2ccccc12)C(=O)N[C@@H](CC(C)C)C(=O)N[C@@H](CCCNC(=N)N)C(=O)N[C@@H](CCCCN)C(=O)N[C@@H](CCCCN)C(=O)N[C@@H](CC(C)C)C(=O)N[C@@H](CCC(N)=O)C(=O)N[C@@H](CC(=O)O)C(=O)N[C@H](C(=O)N[C@@H](Cc1cnc[nH]1)C(=O)N[C@@H](CC(N)=O)C(=O)N[C@@H](Cc1ccccc1)C(=O)O)C(C)C)C(C)C	.	.	-10.5%	.	.	.
O=C(O)c1ccc2nc(-c3ccco3)c(-c3ccco3)nc2c1	?	25.1µM*	7.94µM*	10µM*	-123.5%[12.7 µM]	2.24µM*
CCOc1ccc(CCNC(=O)c2nc(-c3cccc(F)c3)n3c2CCCCC3)cc1OCC	?	50.1µM*	.	17.8µM*	28.2µM*	.
Cc1cc(OCCn2cncn2)ccc1[N+](=O)[O-]	34.3%	-4.5%	-2.3%	7.4%	.	0.7%
CCOC(=O)c1ccccc1NC(=O)Cn1c(-c2nonc2N)nc2ccccc21	31.5%	-3.0%	28.2µM*	5.1%	-2.1%	2.0%
COc1ccc(C(=O)NC2=Nc3ccccc3N=C(C)C2c2ccccc2)cc1 (stereo not drawn)	-4.1%	-27.6%	13.1%	-25.6%	?	-17.0%
Cc1ccc2[nH]c3c(c2c1)CN(C(=O)CN1c2ccc(F)cc2CCC1C)CC3 (stereo not drawn)	?	44.7µM*	6.3%	39.8µM*	31.6µM*	-14.7%
O=S(=O)(Nc1ccc(-c2ccccc2)cc1)c1ccccc1	4.7%	-11.6%	.	.	.	.
O=C(N/N=C/C=C/c1ccco1)/C(=C/c1ccccc1)NC(=O)c1ccccc1	-21.4%	79.4µM*	44.7µM*	-4.3%	28.2µM*	-11.0%
Cc1ccc(C)n1NC(=O)c1ccco1	15.7%	-14.7%	15.7%	-0.8%	39.8µM*	-2.8%
Cn1ncc(C(=O)N2CCN(c3ccc(F)cc3)CC2)c1C1CCN(C(=O)OC(C)(C)C)CC1	2.3%	-12.6%	.	7.8%[57.1 µM]	-26.8%[59 µM]	.
COc1ccc(OC)c(NC(=O)Cn2cnc3sc(C)c(S(=O)(=O)N4CCN(c5ccccc5OC)CC4)c3c2=O)c1	13.7%	-20.1%	.	-0.7%	5.8%[59 µM]	.
Cc1cc(NC(=O)c2cccnc2)cc(-c2nc3cc(Cl)ccc3o2)c1O	65.8%	-19.4%	.	15.8%	45.1%[59 µM]	.
O=C(NCc1n[nH]c(=S)n1-c1ccccc1)c1ccco1	26.7%	15.8µM*	?	7.8%	8.91µM*	0.1%
COc1cc(/C=C2/C(=O)N(c3ccc(C(=O)O)cc3)N=C2C)cc(OC)c1O	?	-21.7%	39.8µM*	?	39.8µM*	.
SMILES	HP1b binding inh	JMJD2A Tudor	Sfp PPTase inh	BAZ2B block	G9a inh	L3MBTL1 block
O=C(CN1C(=O)S/C(=C\c2cccc(Cl)c2)C1=O)NC1C=CS(=O)(=O)C1 (stereo not drawn)	38.6%	0.0%	6.0%	-4.7%	0.8%	.
N#Cc1ccccc1CN1C(=O)c2ccccc2Sc2ccc(C(=O)OCc3ccco3)cc21	5.7%[57 µM]	-20.8%	.	-10.7%	6.0%[59 µM]	.
C/C=C/Cn1c(SCc2ccc(Cl)cc2)nc2c1c(=O)[nH]c(=O)n2C	6.9%	4.1%	0.7%	1.4%	44.7µM*	2.2%
CCCC(=O)Nc1ccc2c(c1)nc(CN1CCN(C(=O)OCC)CC1)n2C	10.6%	?	5.4%	5.4%	18.2%	.
O=C(Cn1cc(CNCc2ccccc2)nn1)Nc1cc(C(F)(F)F)ccc1Cl	.	-8.9%	.	.	.	.
COc1ccccc1CNC(=O)c1ccc2nc(N3CCCCC3)sc2c1	53.5%	4.0%	.	3.5%	20.7%[59 µM]	.
CCOC(=O)c1sc(NC(=O)c2ccc(OC(C)=O)cc2)nc1C	21.9%	0.0%	18.3%	-17.7%	0.0%	-4.7%
O=C(O)/C(=C\C(=O)c1ccccc1)Nc1ccccc1	.	.	-26.9%	79.4µM*	20µM*	-3.3%
COc1ccc(C2CC(c3ccc4ccccc4c3)=NN2C(=O)CN2CCC(C(N)=O)CC2)cc1 (stereo not drawn)	-17.9%	?	?	-27.1%	?	-12.9%
O=C(Cc1ccc(NC(=O)N2CCCCc3ccccc32)cc1)NCc1ccccc1Br	23.3%	-14.3%	.	-18.1%	-2.5%[59 µM]	.
CC(=O)c1ccc(-c2ccc(C(=O)NC3CC(C)(C)NC(C)(C)C3)o2)cc1	17.0%	-22.1%	.	-3.9%	39.8µM*	7.5%
CNC(=S)N/N=C/c1c(C)nn(-c2ccccc2)c1Cl	29.2%	-4.0%	-4.6%	21.7%	-26.7%[2.33 µM]	.
O=C(COc1ccccc1O)NNc1ccccc1	39.8%	2.0%	7.0%	-4.1%	15.8µM*	2.5%
Cc1cc(C(c2ccc(C)o2)c2ccc(C)o2)c(O)c([N+](=O)[O-])c1	15.8µM*	39.8µM*	50.1µM*	44.7µM*	35.5µM*	.
CCc1nnc(NC(=O)CN2CCN(C3CCCCC3)CC2)s1	-18.7%	7.08µM*	89.1µM*	?	10µM*	.
CCn1c(COc2ccc3c(c2)OCO3)nnc1SCC(=O)c1ccccc1	13.0%	-18.1%	?	?	11.2µM*	-12.4%[11.4 µM]
CCOC(=O)N1CCc2c(sc3c2c(=O)n(Cc2ccccc2)c(=O)n3CC(=O)Nc2ccccc2F)C1	22.8%	-17.9%	.	-9.7%	3.0%[59 µM]	.
